system: LOC_OS03G12390-cb001; assay: thermal shift delta Tm vs DMSO control; higher = stronger stabilization (binding); conditions: 12.5 µM; protein concentration 2 µM
How it was run: (§1)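 Thermal shift values come from differential scanning fluorimetry on purified rice kinase domains made in E. coli, with melting temperatures obtained from Boltzmann fits. Samples of 19.5 μl held 2 μM kinase, 100 mM potassium phosphate pH 7.5, 150 mM NaCl, 10% glycerol, 5 × SYPRO Orange and compound in DMSO, and were heated from 25°C to 95°C at 0.05°C/s. Each shift is a triplicate mean relative to the DMSO-only protein sample.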
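Also: purified Escherichia coli-expressed rice kinase domain construct.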

Compound | thermal shift delta Tm [°C]
OCCn1cc(-c2cnc3nnn(Cc4ccc5ncccc5c4)c3n2)cn1 | -0.07
O=C1NC(=O)C(c2cnc3ccccn23)=C1c1cn2c3c(cc(F)cc13)CN(C(=O)N1CCCCC1)CC2 | 4.58
C=CC(=O)N1CCC[C@@H](n2nc(-c3ccc(Oc4ccccc4)cc3)c3c(N)ncnc32)C1 | 0.1
CC(C)(O)CNc1ncc(-c2ccnc(Nc3ccnc(Cl)c3)n2)c(CC2CC2)n1 | -0.18
COc1ccc(S(=O)(=O)N(C(C)=O)c2ccccc2/C=C/c2cc[n+]([O-])cc2)cc1 | 0.13

system: LOC_OS03G27990-cb004; assay: as above; conditions: 12.5 µM; protein concentration 2 µM
How it was run: as §1

Compound | thermal shift delta Tm [°C]
COc1cc(OC)cc(-c2cc3cnc(N)nc3nc2NC(=O)NC(C)(C)C)c1 | 0.16
COc1cc2nccc(Oc3ccc(NC(=O)C4(C(=O)Nc5ccc(F)cc5)CC4)cc3)c2cc1OC [Cabozantinib malate (XL184)] | 0.34
COc1ncc(-c2ccc3nccc(-c4ccnnc4)c3c2)cc1NS(=O)(=O)c1ccc(F)cc1F | 0.69
Cc1cc(C(C)Nc2ccccc2)c2nc(N3CCOCC3)cc(=O)n2c1 (stereo not drawn) | 0.21
FC(F)(F)c1ccc(CNc2ccc(Cc3c[nH]c4ncc(Cl)cc34)cn2)cn1 [Pexidartinib (PLX3397)] | 0.52
NC(=O)c1ccc(N(C(N)=O)c2c(F)cccc2F)nc1-c1ccc(F)cc1F | 0.18
NCC(=O)Nc1ccc(-n2nc(C(F)(F)F)cc2-c2ccc3c(ccc4ccccc43)c2)cc1 | -0.15
CCn1c(-c2nonc2N)nc2c(C#CC(C)(C)O)ncc(OC[C@H]3CCCNC3)c21 | 0.32
Nc1cccc(S(=O)(=O)N2CCCN(S(=O)(=O)c3ccc4c(c3)OCCO4)CC2)c1 | 0.13
C[C@@H]1COC(Nc2ccc3ncnc(Nc4ccc(OCc5nccs5)c(Cl)c4)c3c2)=N1 [Varlitinib] | 0.32
Cc1cc2c(F)c(Oc3ncnn4cc(OC[C@@H](C)OC(=O)[C@H](C)N)c(C)c34)ccc2[nH]1 | 1.72
CNC(=O)c1ccc(-c2cnc3ncc(Cc4ccc5ncccc5c4)n3n2)cc1F | 0.21
CN(C)C/C=C/C(=O)Nc1cc2c(Nc3ccc(F)c(Cl)c3)ncnc2cc1O[C@H]1CCOC1 [Afatinib (BIBW2992)] | 0.99
O=c1cc(N2CCOCC2)oc2c(-c3ccc4c(c3)OCCO4)csc12 | 0.46
C=CC(=O)Nc1cc(Nc2nccc(-c3c[nH]c4ccccc34)n2)c(OC)cc1N(C)CCN(C)C | 0.52
Nc1nccc(Oc2ccc3c(C(=O)Nc4cccc(C(F)(F)F)c4)cccc3c2)n1 | 0.11
CC(C)(C)c1nc(-c2ccc(NC(=O)Nc3cccc(C(F)(F)F)c3)c3ccccc23)c2c(N)nccn12 [kira6] | 7.11
COc1ccc(-c2cc3c(C)nc(N)nc3n([C@H]3CC[C@H](OCCO)CC3)c2=O)cn1 | 0.17
O=C(O)c1cc(O)c2c(c1)[C@@H]([C@H]1c3cc(C(=O)O)cc(O)c3C(=O)c3c(O[C@@H]4O[C@H](CO)[C@@H](O)[C@H](O)[C@H]4O)cccc31)c1cccc(O[C@@H]3O[C@H](CO)[C@@H](O)[C@H](O)[C@H]3O)c1C2=O [Sennoside B] | 0.89

Compound | thermal shift delta Tm [°C]
NC(=O)c1cnc2[nH]ccc2c1N[C@@H]1[C@@H]2CC3C[C@H]1C[C@@](O)(C3)C2 | 4.38
C=CC(=O)Nc1cccc(Nc2nc(Nc3ccc(OCCOC)cc3)ncc2F)c1 | 1.06
CCS(=O)(=O)Nc1ccc2c(c1)/C(=C(/Nc1ccc(CN3CCCCC3)cc1)c1ccccc1)C(=O)N2 [Hesperadin] | 2.77
COc1cc2c(cc1OC)[C@@H]1C(=O)c3ccc4c(c3O[C@@H]1CO2)C=CC(C)(C)O4 [Deguelin] | 0.07
Cc1cc(Nc2cc(N3CCN(C)CC3)nc(/C=C/c3ccccc3)n2)n[nH]1 [ENMD-2076 L-(+)-Tartaric acid] | 2.61
Cc1ccc(NC(=O)c2ccc(CN3CCN(C)CC3)cc2)cc1Nc1nc(-c2cccnc2)cs1 [Masitinib (AB1010)] | 0.29
C=CC(=O)N1CC[C@@H](Oc2nc(Nc3ccc(N4CCC(N5CCN(C)CC5)CC4)cc3)c(C(N)=O)nc2CC)C1 [Naquotinib(ASP8273)] | 5.37
N#CC(=C(/N)Sc1ccccc1N)/C(C#N)=C(\N)Sc1ccccc1N | 0.63
COc1cc2/c(=N/c3ccc(Br)cc3F)nc[nH]c2cc1OCC1CCN(C)CC1 [Vandetanib (ZD6474)] | 2.29
O=C(Nc1cccc(C(F)(F)F)c1)c1cccc2cc(Oc3cc(CO)ncn3)ccc12 | 0.52
CS(=O)(=O)CCNCc1ccc(-c2ccc3ncnc(Nc4ccc(OCc5cccc(F)c5)c(Cl)c4)c3c2)o1 [Lapatinib] | 0.47
c1cn2cc(-c3ccc4cn[nH]c4c3)nc(Nc3ccc(N4CCOCC4)cc3)c2n1 [Entospletinib (GS-9973)] | 1.72
CS(=O)(=O)c1cccc(CNc2nc(Nc3ccc4c(c3)CCC(=O)N4)ncc2C(F)(F)F)c1 | 1.28
CN1CCN(Cc2ccc(NC(=O)Nc3ccc(Oc4ccnc(N)n4)cc3)cc2C(F)(F)F)CC1 | 0.06
OCCn1cc(-c2cnc3nnn(Cc4ccc5ncccc5c4)c3n2)cn1 | 0.33
O=C1NC(=O)C(c2cnc3ccccn23)=C1c1cn2c3c(cc(F)cc13)CN(C(=O)N1CCCCC1)CC2 | 0.13
C=CC(=O)N1CCC[C@@H](n2nc(-c3ccc(Oc4ccccc4)cc3)c3c(N)ncnc32)C1 | 0.51
CC(C)(O)CNc1ncc(-c2ccnc(Nc3ccnc(Cl)c3)n2)c(CC2CC2)n1 | 0.11
COc1ccc(S(=O)(=O)N(C(C)=O)c2ccccc2/C=C/c2cc[n+]([O-])cc2)cc1 | -0.03

— the supplement of paper PMC9694430
